Screening data (PubChem)
Six1-Eya2 blk: blocks human Six1 binding to Eya2 | 0.56% of 360,000 active | AlphaScreen GST-Six1/His-Eya2 binding, biochemical; active compounds read low | Q15475+O00167 | activity change, % (no concentration beside the values) | AID 651725; in the data active means activity change below about -65%; inconclusive means mostly about -30% to -63%; further: on the % scale 0 is the no-effect control and ±100 the full control effect
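AlphaScreen luminescence read after one hour at 37 °C in darkness. Pin-transferred compounds met GST-Six1 and His-Eya2 protein (5X stock 250 nM/500 nM) plus glutathione donor and Ni-chelate acceptor beads (5X, 50 ug/mL).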
BAZ2B block: BAZ2B (human) inhibition; 4.4% of 360,000 active; AID 504333; Potency, µM (series often up to 114 µM), inactives show top-dose activity change, negative = inhibition, hits mostly inhibitors; AlphaScreen BAZ2B-H3K14Ac peptide displacement; Q9UIF8; further: potency means the concentration at half of the fitted maximal effect; on the % scale 0 is the no-effect control and ±100 the full control effect; nearly all actives have a fitted effect of over 60% in size
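Protein-peptide AlphaScreen: BAZ2B 50 nM, b-H3K14Ac 50 nM, 1x PBS pH 7.4 + 0.01% Tween-20. Preincubation 30 min RT; cpd 30 min RT (top 110 uM); beads 20 min RT, light-protected.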
CtBP-E1A inh: blocks the CtBP interaction with E1A | AlphaScreen GST-E1A/His-CtBP binding, 1536-well; active compounds read low | activity change, % (concentration not given with the values) | 0.49% of 340,000 active | AID 651724; in the data active means activity change below about -65%; inconclusive means mostly about -30% to -63%; further: on the % scale 0 is the no-effect control and ±100 the full control effect
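Homogeneous bead-based format: GST-tagged E1A captured on glutathione donor beads, His-tagged CtBP on nickel acceptor beads; compounds precede bead addition by 2 h at 37 °C.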
HP1b chromo inh: blocks HP1-beta chromodomain binding to methylated histone tails. P83916. AlphaScreen HP1-beta / biotin-H3K9me3 peptide binding. Potency, µM (top dose mostly 114 µM), for inactives: top-dose activity change, negative = inhibition, usual class: inhibitors. 0.56% of 390,000 active. AID 540317; further: potency means the concentration at half of the fitted maximal effect; nearly all actives have a fitted effect of over 70% in size
Target sequence (P83916 whole entry, looked up): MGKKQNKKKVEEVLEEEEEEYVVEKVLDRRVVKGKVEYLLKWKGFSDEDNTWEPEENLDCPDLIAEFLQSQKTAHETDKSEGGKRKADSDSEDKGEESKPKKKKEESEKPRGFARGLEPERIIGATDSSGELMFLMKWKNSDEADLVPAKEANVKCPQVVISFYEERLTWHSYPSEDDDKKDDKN
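Compound inhibition of the preformed complex between 50 nM HP1-beta and 50 nM biotinylated H3K9me3 peptide was read by AlphaScreen. Buffer was PBS pH 7.4 with 0.01% Tween-20. Incubations ran 30 min at room temperature, with 10 ug/mL donor/acceptor beads.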
JMJD2A Tudor: blocks the human JMJD2A Tudor domain. 4.4% of 390,000 active. AlphaScreen JMJD2A-Tudor / H3K4me3 peptide binding. Potency, µM (doses to about 114 µM), for inactives: at the highest dose activity change, negative = inhibition, actives largely listed as inhibitors. AID 504339. O75164; further: potency means the concentration at half of the fitted maximal effect; on the % scale 0 is the no-effect control and ±100 the full control effect; nearly all actives have a fitted effect of over 50% in size
TDP1 block: blocks human tyrosyl-DNA phosphodiesterase 1; AID 485290; recombinant TDP1, AlphaScreen DNA substrate cleavage; Potency, µM (doses to about 130 µM), for inactives: at the top dose activity change, negative = inhibition, actives largely listed as inhibitors; 0.28% of 350,000 active; Q9NUW8; further: potency means the concentration at half of the fitted maximal effect; on the % scale 0 is the no-effect control and ±100 the full control effect; nearly all actives have a fitted effect of over 40% in size
Target sequence (Q9NUW8 whole entry, looked up): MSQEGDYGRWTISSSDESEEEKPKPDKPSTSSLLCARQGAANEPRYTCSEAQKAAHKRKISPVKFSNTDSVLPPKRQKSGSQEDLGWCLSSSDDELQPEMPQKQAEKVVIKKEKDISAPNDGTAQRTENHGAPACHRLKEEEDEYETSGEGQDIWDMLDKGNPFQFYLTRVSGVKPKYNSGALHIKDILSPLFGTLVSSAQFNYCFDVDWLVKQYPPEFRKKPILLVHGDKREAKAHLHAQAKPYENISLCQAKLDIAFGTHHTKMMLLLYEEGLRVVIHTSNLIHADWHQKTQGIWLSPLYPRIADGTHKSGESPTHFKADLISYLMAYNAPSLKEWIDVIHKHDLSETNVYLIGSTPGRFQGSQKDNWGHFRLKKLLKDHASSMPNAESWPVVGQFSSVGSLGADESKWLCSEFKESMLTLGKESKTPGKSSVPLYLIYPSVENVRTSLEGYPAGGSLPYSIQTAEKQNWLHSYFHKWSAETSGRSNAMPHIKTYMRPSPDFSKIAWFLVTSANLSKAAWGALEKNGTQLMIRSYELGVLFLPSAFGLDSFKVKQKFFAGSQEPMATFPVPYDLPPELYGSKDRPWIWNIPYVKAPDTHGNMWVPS
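Compounds were preincubated with Tdp1 (1 nM final) for 15 min at room temperature before substrate (15 nM final) started a 5 min reaction; beads (10 ug/ml final) were then added for 10 min before AlphaScreen detection.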
Numbers without * were called inactive; ? = inconclusive; . = no result shown; [ ] = dose if it differs, or a comment. This is a sample that favours compounds with a hit; in the whole collection about 5.3% have one here. Unless noted, the call rests on the fitted dose curve; in most records, active means well fitted inhibition curve with a large enough effect; inconclusive means small, poorly fitted or top-dose-only effect; inactive means no such curve, though single readings can be large or run the other way.

SMILES	Six1-Eya2 blk	BAZ2B block	CtBP-E1A inh	HP1b chromo inh	JMJD2A Tudor	TDP1 block
CN(CC(=O)Nc1ccccc1C(F)(F)F)Cc1c(O)ccc2ccccc12	-4.5	?	6.9	-29.7%	79.4µM*	-0.4%[0.0935 µM]
S=C(Nc1cccc(Cl)c1)N(CCCN1CCCC1)Cc1cccn1Cc1ccc(Cl)cc1	-12.0	?	-7.2	-18.3%	31.6µM*	10.5%
Cc1ccc2c(=O)c(C(=O)c3ccc(Cl)cc3)cn(CC(=O)Nc3ccc4c(c3)OCCO4)c2n1	.	9.2%[57.1 µM]	.	19.5%	-5.8%	2.1%
COc1cc(C2C(C#N)=C(N)Oc3cc(C)oc(=O)c32)cc(OC)c1OC (stereo unspecified)	-4.7	-1.0%	1.0	27.0%	2.8%	4.7%
CC(C)(C)c1ccc(OCCNCc2ccccc2)cc1	-5.6	-7.7%	-1.0	?	2.24µM*	.
Cc1oc2ncnc(N3CCCCC3)c2c1C(=O)NCC1CCN(Cc2cccc(F)c2)CC1	.	-2.2%[57.1 µM]	.	18.7%	-6.8%	3.2%
CCN1CCN(CCOc2cccc(Oc3ccccc3)c2)CC1	-6.6	20µM*	-9.0	?	4.47µM*	0.0%
COc1ccc(CN2CCN(Cc3cccc(Oc4ccccc4)c3)CC2)c(OC)c1OC	-8.5	20µM*	13.2	25.1µM*	3.98µM*	.
COc1cccc(N2CCN(Cc3ccsc3)CC2)c1	-27.6	-32.9%	-12.6	-1.4%	-35.2%	1.9%
CCCN1CCN(c2ncnc3sc(C(=O)Nc4ccc(N(CC)CC)cc4C)c(C)c23)CC1	.	28.2µM*	.	?	50.1µM*	11.2%
C#CCOCCOCCOCCNc1nc(N2CCN(C(=O)[C@H](CCC(=O)O)n3cc(C(N)CO)nn3)CC2)nc(N2CCN(C(=O)[C@H](CCC(=O)O)n3cc(C(N)CC(C)C)nn3)CC2)n1 (stereo partly specified)	.	20µM*	.	.	.	?
Cc1ccc(C)c(OCCCn2c(-c3ccc(Cl)cc3)nc3ccccc3c2=O)c1	.	8.2%	.	54.6%	6.9%	.
CCC(C)NCCOc1ccc(C(C)(C)c2ccccc2)cc1 (stereo unspecified)	-3.3	?	-7.1	?	2.82µM*	-2.9%
Cc1ccc(Cn2c(C(C)Nc3nc(-c4ccc(F)cc4)cs3)nc3cc(C(=O)NCCCO)ccc32)cc1 (stereo unspecified)	-13.7	.	-0.3	24.5%	-28.6%	.
COc1ccc(CN2CCN(C(=O)c3ccco3)CC2)cc1	-5.1	5.2%	-1.3	5.5%	-1.6%	3.0%
CC(C)c1ccc(NS(=O)(=O)c2ccc3[nH]cc(C(=O)N4CCCC4)c(=O)c3c2)cc1	.	.	.	6.8%	?	.
Cc1ccccc1NC(=O)CN(C)S(=O)(=O)c1cccc2nsnc12	.	6.4%	.	-8.3%	-11.5%	5.7%
COc1cc(CN2CCN(c3ccccc3C)CC2)cc([N+](=O)[O-])c1O	-5.9	?	-5.4	?	3.98µM*	-5.3%
COc1cc(C2C(C#N)=C(N)Oc3cc(C)oc(=O)c32)cc2c1OCO2 (stereo unspecified)	-10.9	56.2µM*	-2.5	18.6%	-14.5%[57.1 µM]	.
Cc1ccc(C)c(NC(=O)c2cnn(-c3cccc(F)c3)c2C2CCN(C(=O)OC(C)(C)C)CC2)c1	.	-3.8%[57.1 µM]	.	16.5%	-33.3%	-1.1%
CCOc1ccc(C(=O)c2oc3ccccc3c2NC(=O)c2cc(=O)c3ccc(C)cc3o2)cc1	.	1.7%	.	83.5%	4.5%	7.4%
CCOC(=O)c1ccc(Nc2nc(C(=O)OCC)nc3ccccc23)cc1	-78.9*	-1.6%	-89.5*	61.4%	-11.6%	9.3%
COc1cc([N+](=O)[O-])cc(/C=N/NC(=O)CC#N)c1O	.	8.91µM*	.	.	.	-7.5%
O=C(COCc1cc(-c2ccc3c(c2)OCO3)on1)Nc1cccc(O)c1	.	-2.1%	.	39.7%	-8.3%	5.0%
COC(=O)c1sc(-c2ccc(C(C)(C)C)cc2)cc1NC(=O)c1ccccc1C(=O)O	-5.7	79.4µM*	2.1	53.6%	-26.4%	3.9%
SMILES	Six1-Eya2 blk	BAZ2B block	CtBP-E1A inh	HP1b chromo inh	JMJD2A Tudor	TDP1 block
CC1CCCCN1CCn1c(=S)[nH]c2ncccc2c1=O (stereo unspecified)	17.8	-25.4%	5.0	-2.0%	39.8µM*	4.0%
CCN(C(=O)Cn1c(=O)oc2cc(S(=O)(=O)N3CCCCC3)ccc21)c1ccccc1	.	2.2%	.	12.5%	-16.4%	2.0%
NC(c1csc(Nc2cc(NCCCO)ncn2)n1)c1ccccc1Cl (stereo unspecified)	-89.0*	.	-89.2*	.	.	.
C#CCOCCOCCOCCNc1nc(N2CCN(C(=O)CCCCCCCCCCNC(=O)[C@H]([C@@H](C)CC)n3cc(CCCCCN)nn3)CC2)nc(N2CCN(C(=O)CCCCCCCCCCNC(=O)[C@@H]([C@H](C)O)n3cc(C)nn3)CC2)n1	2.2	56.2µM*	-9.2	?	56.2µM*	6.8%
COc1cccc(C(=O)NCC(c2ccc(N(C)C)cc2)N2CCc3ccccc32)c1OC (stereo unspecified)	.	14.1µM*	.	?	10µM*	13.8%
Cc1cc2c(s1)c1cnn(Cc3c(Cl)cccc3Cl)c(=O)c1n2C	.	.	.	.	-26.0%	.
C#CCOCCOCCOCCNc1nc(N2CCN(C(=O)CCCCCCCCCCNC(=O)Cn3cc(CCCCCN)nn3)CC2)nc(N2CCN(C(=O)CCCCCCCCCCNC(=O)[C@H]([C@@H](C)CC)n3cc(CCCCCN)nn3)CC2)n1	-1.6	?	-13.9	?	79.4µM*	6.3%
O=C(C(=O)N1CCN(c2ccccc2Cl)CC1)c1c[nH]c2ccccc12	-5.1	50.1µM*	.	7.2%[57 µM]	?	3.7%
O=c1cc(-c2ccccc2)[nH]n1-c1ccc([N+](=O)[O-])cc1	-4.6	44.7µM*	16.5	?	35.5µM*	11.8%
O=C(Nc1cc2c(oc1=O)CCCC2=O)c1ccc(Cl)cc1	-28.0	39.8µM*	-4.8	-65.5%	14.1µM*	12.6µM*
O=C1Nc2ccccc2C12OCC(COc1ccc(Cl)cc1)O2 (stereo unspecified)	-3.5	9.5%	-1.4	-18.4%	79.4µM*	9.1%
Cc1ccccc1C(=O)Nc1ccc2c(C#N)c3nc4ccccc4nc3n2c1	?	50.1µM*	-70.6*	-9.9%	-32.4%	11.3%
O=C(O)c1cccc(Nc2nc(-c3ccc([N+](=O)[O-])cc3)nc3ccccc23)c1	1.2	56.2µM*	6.5	12.1%	-30.4%	.
CC(C)OC(=O)c1cccc(C(=O)Oc2ccc(Br)cc2)n1	-1.0	8.6%	2.6	40.7%	0.6%	5.8%
COc1ccc(S(=O)(=O)Nc2ccc(O)c3ccccc23)cc1	?	39.8µM*	?	?	31.6µM*	4.1%
CCCCN(C)CCCNC(=O)Cn1ncc2c3ccccc3n(Cc3ccccc3)c2c1=O	.	-3.4%	.	9.6%	-6.4%	0.0%
CC(Nc1ncnc2c1cnn2-c1cccc(Cl)c1)c1ccccc1 (stereo unspecified)	.	21.7%	.	84.4%	6.1%	2.6%
COc1ccc(CC(=O)NNC(=O)Cc2ccc(OC)cc2)cc1	.	-7.9%	.	.	.	6.0%
Cc1ccccc1CSc1cn(CC(=O)N2CCCC2)c2ccccc12	.	-24.6%	.	25.3%	-11.0%	0.0%
Cc1nn2c(C)c(C(=O)NCc3ccco3)cnc2c1-c1ccccc1	.	-29.5%	.	56.3%	-17.0%	9.7%
Cc1ccc(/C=N/n2c(-c3ccncc3)n[nH]c2=S)o1	7.7	?	0.9	28.1%	7.08µM*	7.2%
